According to PubChem BioAssay AID1159580 (chemical genetic matrix, 2015):
In all, about 5,500 compounds went through this assay and about 2,000 (36%) were called active. Inconclusive results (about 18%) are left out. Rule as the data show it: active = normalized growth mostly below about 0.91 (no sharp cut-off); inconclusive = no clear call, values can overlap the other calls; inactive = mostly above about 0.92. Some of the results follow.

Experiment: chemical genetic growth profiling, strain panel (AID 1159580);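 also: tested at 20 µM; growth read once vehicle control cultures reached saturation at 30 °C; 1 = growth at the plate median or of vehicle wells; lower values mean less growth of the strain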
Conditions: S. cerevisiae deletion strains, growth OD

Measured: normalized growth

O=c1[nH]c2cc(Cl)ccc2c(O)c1-c1ccc(Oc2ccccc2)cc1
inactive: locus YAL040C, strain CLN3, active compounds read low 1 | locus YCL061C, strain MRC1 (second series), active compounds read low 0.993 | locus YDR150W, strain NUM1, active compounds read low 0.992 | locus YDR363W, strain ESC2, active compounds read low 1 | locus YER002W, strain NOP16, active compounds read low 1.01 | locus YGR078C, strain PAC10, active compounds read low 1.01 | locus YJR075W, strain HOC1, active compounds read low 0.987 | locus YMR263W, strain SAP30, active compounds read low 0.999 | locus YMR307W, strain GAS1, active compounds read low 0.983 | locus YNL128W, strain TEP1, active compounds read low 1.02 | locus YNL153C, strain GIM3, active compounds read low 1.03 | locus YNL175C, strain NOP13, active compounds read low 1 | locus YNL197C, strain WHI3, active compounds read low 1.01 | locus YNL224C, strain SQS1, active compounds read low 1 | locus YNL322C, strain KRE1, active compounds read low 0.988 | locus YOR083W, strain WHI5 (second series), active compounds read low 0.99 | locus YPL055C, strain LGE1, active compounds read low 1.01

O=C(O)c1cc(O)c2c(c1)[C@@H]([C@@H]1c3cc(C(=O)O)cc(O)c3C(=O)c3c(O[C@H]4O[C@H](CO)[C@@H](O)[C@H](O)[C@H]4O)cccc31)c1cccc(O[C@H]3O[C@H](CO)[C@@H](O)[C@H](O)[C@H]3O)c1C2=O
inactive: locus YHR030C, strain SLT2, active compounds read low 1.09 | locus YHR079C, strain IRE1, active compounds read low 1.08 | locus YJL095W, strain BCK1, active compounds read low 1.02 | locus YJR066W, strain TOR1, active compounds read low 1 | locus YLR113W, strain HOG1, active compounds read low 1.06 | locus YNL183C, strain NPR1, active compounds read low 1.02 | locus YOR231W, strain MKK1, active compounds read low 1.05 | locus YPL256C, strain CLN2, active compounds read low 1.08
